ClpP mod: qHTS Assay for Activators of ClpP; ATP-dependent Clp protease proteolytic subunit (Bacillus subtilis (strain 168)), P80244; purified B. subtilis ClpP, FRET peptide cleavage, 20 min; Potency, µM (top dose mostly 57.5 µM), for the others: at the highest dose activity change, negative = active; 340,000 tested, 1.9% active; AID 651965, 2013; active = well fitted falling curve with a large enough effect; inconclusive = small, poorly fitted or top-dose-only effect; inactive = no such curve, though single readings can be large or run the other way; also: potency is read from the fitted curve at half-maximal effect; the source files actives as falling curves though it sought activators and does not explain the sign; nearly all actives have a fitted effect of over 65% in size
Target sequence (P80244 whole entry, looked up): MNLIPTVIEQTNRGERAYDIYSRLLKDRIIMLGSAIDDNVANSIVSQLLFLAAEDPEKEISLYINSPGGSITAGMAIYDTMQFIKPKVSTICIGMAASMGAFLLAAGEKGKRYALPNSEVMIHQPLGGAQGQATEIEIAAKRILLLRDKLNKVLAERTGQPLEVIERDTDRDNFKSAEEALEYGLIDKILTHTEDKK
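FRET quenching reversal measured ClpP activation: 10 microg/mL B. subtilis ClpP at pH 8 with the FRET-FV decapeptide, read at 430 nm after 320 nm excitation. The 20-min minus 0-min signal was scaled between DMSO/no-enzyme wells and ADEP (5.8 microM final).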
KCNH2 3.1 inh: qHTS for Inhibitors of KCHN2 3.1: Mutant qHTS; Potassium voltage-gated channel subfamily H member 2, brain isoform KCNH2 3.1 (human); U2OS KCNH2 3.1, thallium flux FluxOr; stronger effect = lower value; activity change, % (tested at about 1.8 µM); 340,000 tested, 0.95% active;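 active = maximum activity change below -70%; inconclusive = maximum activity change from -70% to -50%; inactive = maximum activity change above -50%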;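 also: thallium influx rate constant from kinetic fluorescence after stimulation buffer; % is scaled to controls: 0 for no effect and ±100 for the full control effect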
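FluxOr-based Tl+ influx in U2OS cells transduced with KCNH2 3.1 virus; rate constants normalized to DMSO controls.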
ALOX12 inh: Primary qHTS assay for inhibitors of human arachidonate 12S-lipoxygenase (ALOX12): Round 2 | 580,000 tested, 1.1% active | purified 12hLO, xylenol orange hydroperoxide absorbance | AID 1671190, 2021 | Potency, µM (titrated, usually from 108 µM), inactives show at the highest dose activity change, negative = inhibition, hits mostly inhibitors; active = well fitted inhibition curve with a large enough effect; inconclusive = small, poorly fitted or top-dose-only effect, or another doubt; inactive = no such curve, though single readings can be large or run the other way; also: potency is read from the fitted curve at half-maximal effect; % is scaled to controls: 0 for no effect and ±100 for the full control effect
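Hydroperoxide product was detected by ferrous iron/xylenol orange as the 573 to 405 nm absorbance ratio. Arachidonic acid at 40 uM (final) was turned over for 30 min at room temperature by 150 nM human 12hLO, pH 7.0 Hepes buffer, after 15 min compound preincubation.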
Chronic BCR inh: qHTS Assay to Find Inhibitors of Chronic Active B-Cell Receptor Signaling | ABC-DLBCL IkBa-CBG/CBR reporter, luminescence ratio, 4 h | Potency, µM (highest dose often 46.1 µM), for inactives: at the top dose activity change, negative = inhibition, hits mostly inhibitors | 340,000 tested, 0.05% active; active = well fitted inhibition curve with a large enough effect in the signal ratio, with a control signal flat, not every such curve was filed as active; inconclusive = small, poorly fitted or top-dose-only effect, or effect the other way, or a change in a side signal; the % refers to the signal ratio;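 also: potency is read from the fitted curve at half-maximal effect; plate controls were basal doxycycline-induced cells for no effect and cells given 10 µM MG132 for full effect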
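Cell line TMD8 (human ABC DLBCL), stably expressing tet-inducible CBG68-IkBa fusion and CBR; IMDM/0.5% FBS; cpd up to 46 uM; dox induction, 4 h, 37C/5% CO2; dual luminescence; green/red ratio; MG132 control.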
KCNH2 WT inh: qHTS for Inhibitors of KCHN2 3.1: Wildtype qHTS; Voltage-gated inwardly rectifying potassium channel KCNH2 (Homo sapiens), Q12809; U2OS, BacMam KCNH2, thallium flux FluxOr; stronger effect = lower value; activity change, % at 1.84 µM; 340,000 tested, 0.37% active; AID 720551, 2013;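 active = maximum activity change below -70%; inconclusive = maximum activity change between -70% and -50%; inactive = maximum activity change above -50%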; also: % is scaled to controls: 0 for no effect and ±100 for the full control effect
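U2OS cells transduced with wild-type KCNH2 virus are loaded with FluxOr dye for 45 min, and thallium flux is measured in kinetic reads before and after stimulation buffer. Rate constants are normalized to DMSO controls.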
LDHA block: qHTS assay for inhibitors of human lactate dehydrogenase; L-lactate dehydrogenase A chain (Homo sapiens), P00338; purified LDHA, NADH/diaphorase-resazurin fluorescence; stronger effect = lower value; activity change, % (values are at about 110 or 230 µM); 480,000 tested, 0.15% active; AID 1347041, 2019; in the data active = activity change below about -30%; inconclusive = mostly about -25% to -30%;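 also: plate controls were DMSO wells for no effect and wells without enzyme for full effect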
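Remaining NADH was detected by diaphorase (0.133 mg/mL) converting 37 µM resazurin to fluorescent resorufin, read at 0 and 20 minutes. The preceding 5-minute room-temperature reaction used 2 nM LDHA, 0.2 mM sodium pyruvate and 0.06 mM NADH at pH 7.4.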
The depositor's hits bear a star; ? = inconclusive; / = not tested or not shown; ! = not confirmed by another sample; [ ] = remark or other dose. An excerpt weighted towards active compounds, which were near 3% of everything screened.

SMILES	ClpP mod	KCNH2 3.1 inh	ALOX12 inh	Chronic BCR inh	KCNH2 WT inh	LDHA block
COc1ccc(/C=C2/C(=O)NC(=S)N(C3CC3)C2=O)cc1CN1C(=O)c2ccccc2C1=O	?	-2.6	?	?	36.1	-35.7*
C=CCN1C(=O)NC(=O)/C(=C\c2ccc(-c3ccccc3[N+](=O)[O-])o2)C1=O	/	-8.3	35.5µM*	?	4.5	2.2
Cn1cccc1CN1CCCC2(CC(c3cccnc3)=NO2)C1 (stereo not given)	/	/	2.9%[6.33 µM]	/	/	/
CN1C(=O)C(=Cc2ccccc2OCc2ccccc2Cl)C(=O)N(C)C1=O	/	-20.8	?	?	-0.3	-45.0*
Cc1cccc(OCCn2cccc2/C=C2/C(=O)NC(=O)N(Cc3ccco3)C2=O)c1	/	-0.8	-71.7%	9.6%	-12.5	-8.8
N#C/C(=C\c1ccccc1)C(=O)Nc1ccc(Br)cc1C(=O)c1ccccc1	/	/	4.0%	/	/	-2.5
COc1cc2c(cc1OCC1CC1)NC(=O)C21CCN(Cc2cccc(O)c2)CC1	/	/	-10.2%[176 µM]	/	/	/
COc1ccccc1-n1c(O)c(/C=N/NC(=S)Nc2ccccc2)c(=O)[nH]c1=S	-3.6%	-93.4*	-21.6%	0.4%	-3.2	-5.4
Cc1ccc(OCCOc2cccc(C=C3C(=O)NC(=O)NC3=O)c2)cc1	-2.1%	10.9	31.6µM*	?	-1.8	-23.8
CC(=O)Nc1ccc(S(=O)(=O)N(C)CCOCc2ccccc2)cc1	22.4µM*	4.7	-8.9%	-0.8%	6.2	-4.0
Cc1cc(C)cc(-n2c(=O)[nH]c3ccccc3c2=O)c1	-23.8%	/	-24.0%	/	/	-0.1
O=C(O)c1cccc2c1NC(C(=O)O)C1CC(Sc3ccccc3[N+](=O)[O-])C(Cl)C21 (stereo not given)	-24.6%	21.5	3.16µM*	?	-8.9	13.0
COc1ccc(CO)cc1	/	/	17.7%[176 µM]	/	/	/
CC(C)CN1Cc2ccccc2-n2ccnc2C12CCN(C(=O)c1ccn[nH]1)CC2	/	/	-1.0%	/	/	/
CC1=C(O)C(=O)C=C2C1=CC=C1[C@@]2(C)CC[C@@]2(C)[C@@H]3C[C@](C)(C(=O)O)CC[C@]3(C)CC[C@]12C	/	/	2.43µM*!	/	/	/
Cc1ccc(Cn2nc(C)c(C(=O)NCc3cc(Cl)c4c(c3)OCCCO4)c2C)cc1	/	/	2.0%	/	/	3.1
C=CCN1CCc2cccc3c2[C@H]1Cc1ccc(O)c(O)c1-3	/	-19.9	7.94µM*	-1.3%	16.7	0.3
CCOC(=O)[C@]12Cc3cc(C)ccc3[C@H]1N(Cc1ccccc1)C(=O)c1ccccc12	-1.6%	-72.4*	-6.3%	/	-2.6	-2.3
ClCCN(CCCl)c1ccc(C=NNc2ncccn2)cc1	/	13.4	-21.1%	/	9.2	-6.2
Cc1ccc(/C=C2\C(=O)NC(=S)N(c3ccccc3F)C2=O)s1	0.7%	9.2	39.8µM*	?	-0.6	-32.5*
C[N+](C)(C)CC1CCCC(C[N+](C)(C)C)C1=O (stereo not given)	1.0%	-13.0	?	/	-18.8	-41.0*
O=C(COc1ccccc1)N1CCN(CC2CC=CCC2)CC1 (stereo not given)	/	-21.2	0.631µM*	-0.1%	10.9	?
O=[N+]([O-])c1cc(Cl)c2cccnc2c1O	/	2.2	?	11.2µM*	13.0	14.6
Cc1ccsc1CNC(C)C(O)c1ccc(O)cc1 (stereo not given)	/	/	-87.8%	/	/	-7.7
CN(C)C(CSS(=O)(=O)c1ccccc1)CSS(=O)(=O)c1ccccc1	/	/	0.708µM*	/	/	-3.1
CC(C)c1ccc(N2C(=O)NC(=O)/C(=C\C=C\c3ccco3)C2=O)cc1	/	-9.4	10µM*	14.1%	11.5	-9.9
O=C(CN1CCN(CCO)CC1)Nc1ccc(Cl)cc1C(=O)c1ccccc1	-0.8%	-86.8*	-21.7%	-11.4%	-22.8	-5.4

Screens deposited in PubChem BioAssay by National Center for Advancing Translational Sciences (NCATS).
